This test relates to Tov-21-G. Put plainly: Confirmatory qHTS for gynecologic anti-cancer compounds from libraries of approved drugs and bioactive compounds. Further: nearly all actives have a fitted effect of over 55% in size. The conditions noted are these: gynecologic cancer cell panel viability, ATPlite luminescence, 48 h; series mostly up to 57.7 µM. The procedure, abridged:
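ATPlite luminescence read-out of cell viability; IC50 from 11-point 1:3 titrations, 57.5 uM to 0.977 nM, 48 h compound exposure at 37 C, 5% CO2. Cells seeded at 1,000/well 16 h before dosing.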
For orientation: Quantitative high-throughput screening tests each substance at several concentrations.

Inconclusive results are not listed. Active and inactive are the calls of the source. The call rests on the fitted dose curve; in most records, active means well fitted cell-killing curve with a large enough effect; inconclusive means small, poorly fitted or top-dose-only effect, or effect the other way; inactive means no such curve, though single readings can be large or run the other way.
Potency means the concentration at half of the fitted maximal effect.

For `CCN(CC)CCCC(C)Nc1c2ccc(Cl)cc2nc2ccc(OC)cc12` (stereo not given), the Potency is 30.6 µM (active). For `CN(C)/N=N/c1nc[nH]c1C(N)=O`, the Potency result is “inactive”. With `CC(C)C[C@H](NC(=O)[C@H](Cc1ccccc1)NC(=O)c1cnccn1)B(O)O`, the Potency is 0.0968 µM (active). For the compound `CCN1CCN(Cc2ccc(Nc3ncc(F)c(-c4cc(F)c5nc(C)n(C(C)C)c5c4)n3)nc2)CC1`, the Potency was 2.73 µM (active). Regarding `NS(=O)(=O)OC[C@@H]1C[C@@H](n2ccc3c(N[C@H]4CCc5ccccc54)ncnc32)C[C@@H]1O`, the Potency was 1.72 µM (active). For `CCC1C(=O)N(C)c2cnc(Nc3ccc(C(=O)NC4CCN(C)CC4)cc3OC)nc2N1C1CCCC1` (stereo not given), the Potency is 1.93 µM (active). The figure for `CCC(=O)N1CCN(c2ccc(-n3c(=O)ccc4cnc5ccc(-c6cnc7ccccc7c6)cc5c43)cc2C(F)(F)F)CC1` is 0.314 µM (active); for `CC(C)c1nn(-c2c(Cl)cccc2Cl)c2nc(Cc3ccc(OCCO)cc3)[nH]c(=O)c12` it is 0.0863 µM (active); for `O=C(CCCCCCNC(=O)c1cnc(N(c2ccccc2)c2ccccc2)nc1)NO` it is 21.7 µM (active). As to `COc1cccc2c1C(=O)c1c(O)c3c(c(O)c1C2=O)C[C@@](O)(C(=O)CO)C[C@@H]3O[C@H]1C[C@H](N)[C@H](O[C@@H]2CCCCO2)[C@H](C)O1`, the Potency was 8.63 µM (active). As to `CC(C)Nc1cc(-c2c[nH]c(C(=O)N[C@H](CO)c3cccc(Cl)c3)c2)c(Cl)cn1`, the Potency is 24.3 µM (active). On to `Cc1ccc(C(=O)Nc2ccc(CN3CCN(C)CC3)c(C(F)(F)F)c2)cc1C#Cc1cnc2cccnn12`, for which the Potency was 1.22 µM (active). Turning to `CC(Oc1cc(-n2cnc3ccc(CN4CCN(C)CC4)cc32)sc1C(N)=O)c1ccccc1C(F)(F)F` (stereo not given), the Potency was 27.3 µM (active).

As to `Nc1ccccc1NC(=O)c1ccc(CNC(=O)OCc2cccnc2)cc1`, the Potency is 7.69 µM (active). Take `CNc1nc(Nc2ccc(C(=O)N3CCOCC3)cc2OC)ncc1Cl`: the Potency result is “inactive”. As for `C1CCC(C(CC2CCCCN2)C2CCCCC2)CC1` (stereo not given), the Potency was 12.2 µM (active). `Cc1nc(N)ncc1-c1nc(N2CCOCC2)c2sc(C(C)(C)O)cc2n1`: the Potency is 1.53 µM (active). With `CCc1c2c(nc3ccc(O)cc13)-c1cc3c(c(=O)n1C2)COC(=O)[C@]3(O)CC`, the Potency is 1.09 µM (active). Consider `CCCCc1oc2ccccc2c1C(=O)c1cc(I)c(OCCN(CC)CC)c(I)c1`, for which the Potency was 56.2 µM (active). For the compound `COc1cc(Nc2ncc(F)c(Nc3ccc4c(n3)N(COP(=O)(O)O)C(=O)C(C)(C)O4)n2)cc(OC)c1OC`, the Potency was 1.37 µM (active). Consider `O=C(c1ccc(F)c(F)c1Nc1ccc(I)cc1F)N1CC(O)([C@@H]2CCCCN2)C1`, for which the Potency is 9.68 µM (active). For `COc1cc(N2CCC(N3CCN(C)CC3)CC2)ccc1Nc1ncc(Cl)c(Nc2ccccc2S(=O)(=O)C(C)C)n1`, the Potency is 6.11 µM (active). The figure for `Nc1ncn([C@@H]2O[C@H](CO)[C@@H](O)[C@H]2O)c(=O)n1` is 19.3 µM (active).

With `COC(C(=O)N1Cc2[nH]nc(NC(=O)c3ccc(N4CCN(C)CC4)cc3)c2C1)c1ccccc1` (stereo not given), the Potency is 1.37 µM (active). As for `OCCNC1CCCc2c1[nH]c1ccc(-c3ccccc3)cc21` (stereo not given), the figure is 27.3 µM (active).
